Assay results: PubChem BioAssay AID1347165 (National Center for Advancing Translational Sciences (NCATS), 2019)
Screen size: about 220,000 compounds; about 5,700 (2.6%) were called active. Another 18% or so got no clear call; they are omitted. The sample holds actives, similar compounds and a random draw of the others, so the mix is not that of the screen. Calls follow the shape of the dose curve; as a rule, active = well fitted inhibition curve with a large enough effect; inconclusive = small, poorly fitted or top-dose-only effect; inactive = no such curve, though single readings can be large or run the other way.

biological target: Lysine-specific demethylase 5B (Homo sapiens) (UniProt Q9UGL1); assay: Primary screen for KDM5B Histone Demethylases FDH-coupled qHTS; conditions: FDH-coupled NADH fluorescence (FDH is formaldehyde dehydrogenase); series mostly up to 57.7 µM; activity change, negative = inhibition: at the top concentration; also: nearly all actives have a fitted effect of over 70% in size; as to activity change, negative = inhibition: 0% is about no effect
Sequence (Q9UGL1 whole entry, looked up, the tested form may be a part): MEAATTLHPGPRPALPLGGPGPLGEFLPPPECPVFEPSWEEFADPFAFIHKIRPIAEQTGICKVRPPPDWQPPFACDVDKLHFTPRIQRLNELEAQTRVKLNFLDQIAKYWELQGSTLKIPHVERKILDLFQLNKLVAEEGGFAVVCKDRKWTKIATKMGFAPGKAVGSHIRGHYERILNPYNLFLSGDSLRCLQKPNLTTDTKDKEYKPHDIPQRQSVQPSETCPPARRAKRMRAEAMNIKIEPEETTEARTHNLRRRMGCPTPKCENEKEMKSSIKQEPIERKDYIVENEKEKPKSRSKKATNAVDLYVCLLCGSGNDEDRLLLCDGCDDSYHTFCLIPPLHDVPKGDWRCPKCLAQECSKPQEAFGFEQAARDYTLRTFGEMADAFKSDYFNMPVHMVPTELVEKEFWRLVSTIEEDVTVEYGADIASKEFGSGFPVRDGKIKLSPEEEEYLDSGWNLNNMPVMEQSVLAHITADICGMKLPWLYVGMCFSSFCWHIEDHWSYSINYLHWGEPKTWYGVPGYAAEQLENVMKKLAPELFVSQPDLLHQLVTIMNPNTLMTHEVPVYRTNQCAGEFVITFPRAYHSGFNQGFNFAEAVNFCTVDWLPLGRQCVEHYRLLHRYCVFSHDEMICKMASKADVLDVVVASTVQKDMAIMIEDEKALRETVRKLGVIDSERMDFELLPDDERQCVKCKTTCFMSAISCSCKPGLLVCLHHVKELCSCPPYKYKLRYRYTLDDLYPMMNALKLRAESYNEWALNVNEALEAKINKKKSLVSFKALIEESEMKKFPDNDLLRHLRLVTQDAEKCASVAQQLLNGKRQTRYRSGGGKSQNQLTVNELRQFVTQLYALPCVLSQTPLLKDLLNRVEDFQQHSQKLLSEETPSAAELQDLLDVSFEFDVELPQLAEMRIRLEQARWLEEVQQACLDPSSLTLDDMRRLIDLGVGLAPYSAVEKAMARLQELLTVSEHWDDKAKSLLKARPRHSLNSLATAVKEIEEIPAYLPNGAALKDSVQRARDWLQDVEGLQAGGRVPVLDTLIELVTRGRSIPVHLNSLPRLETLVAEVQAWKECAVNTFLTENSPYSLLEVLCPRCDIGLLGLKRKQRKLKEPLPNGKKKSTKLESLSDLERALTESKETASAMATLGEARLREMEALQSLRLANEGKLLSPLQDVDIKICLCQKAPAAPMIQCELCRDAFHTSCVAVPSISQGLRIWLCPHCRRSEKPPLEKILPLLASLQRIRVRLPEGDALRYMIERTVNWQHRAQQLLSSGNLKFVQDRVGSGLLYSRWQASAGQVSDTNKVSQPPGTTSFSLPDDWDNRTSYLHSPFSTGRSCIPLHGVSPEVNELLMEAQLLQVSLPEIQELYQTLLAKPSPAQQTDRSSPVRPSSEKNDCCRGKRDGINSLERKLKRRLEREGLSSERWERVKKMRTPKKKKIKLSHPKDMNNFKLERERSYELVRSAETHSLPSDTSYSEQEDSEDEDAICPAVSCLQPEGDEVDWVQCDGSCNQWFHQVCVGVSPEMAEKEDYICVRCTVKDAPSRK
Summary of the method: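 Inhibition is measured as reduced NADH fluorescence generation from FDH coupling to formaldehyde release. Truncated KDM5BΔAP at 200 nM final acts on H3K4me3 peptide (12.5 µM in substrate mix) in pH 7.5 HEPES buffer with Tween-20, 30 min, room temperature.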
Potency is read from the fitted curve at half-maximal effect.

Activity change, negative = inhibition, inactive:
COCc1nc(C2CCCN(C(=O)CCC3CCCC3)C2)no1 (stereo not given) -7.38%, O=C(c1cc2ccccc2oc1=O)N1CCC(Cc2ccccc2)CC1 7.13%, COc1ccc(OC)c(CCNC(=O)c2nn(C)c3c2CS(=O)(=O)c2ccccc2-3)c1 13.7%, CC(C)(C)c1ccc(OCC(=O)N2CCC(c3nc4ccccc4s3)CC2)cc1 10.7% [at 11.5 µM], O=C(c1ccccc1F)N1CCC2(CC1)C(=O)Nc1ccccc12 -1.94% [at 149 µM], Cc1c(-c2ccccc2)oc2c(C(=O)N3CCN(C(=O)c4ccccc4)CC3)cccc2c1=O -12.4%, Cc1[nH]c(=O)[nH]c(=O)c1CCC(=O)Nc1nc(C(C)C)cs1 -2.21%, Cc1ccc(F)cc1NC(=O)CCc1c[nH]c2ccccc12 17.4%, Cc1nnc([C@H]2CCN(Cc3ccc(F)cc3)C2)o1 -3.36% [at 115 µM], CC(C)C1=NOC2(CCN(C(=O)c3ccccc3F)C2)C1 (stereo not given) 2.96% [at 149 µM], O=C(Nc1ccc(C(=O)N2CCOCC2)cc1)Nc1cccc(C(F)(F)F)c1 31.3%, Cc1cc(NC(=O)CSc2nc(=O)cc(N)n2-c2ccc(F)cc2)no1 7.62%, N#CC1=C(N)Oc2n[nH]c(-c3ccc4c(c3)OCO4)c2C1c1cccc(O)c1 (stereo not given) -29.3%, COCc1noc(-c2ccc(NCCN3CCNC3=O)nc2)n1 30.3%, Cc1nc2sc3c(c2c2nc(-c4ccc(O)cc4)nn12)CC(C)(C)OC3 -15.1%, COP(=O)(OC)c1nc(-c2cccs2)oc1NCc1ccc(C)cc1 -3030%, NC(=O)CN1CCC(NC(=O)c2ccc(Oc3ccc(F)cc3)cc2)CC1 2.21%, CCOc1ccc(-c2nc(S(=O)(=O)c3ccc(F)cc3)c(NC)o2)cc1 13.1%, COc1ccccc1C(=O)N1CCC(n2cnnc2C2CC2)CC1 -11.8%, CCCn1c(NC(=O)CCOc2ccccc2)nc2ccccc21 8.15%, COc1cccc(OCCN(C)Cc2cn(-c3ccccc3)nn2)c1 5.71%, C=CCN(C)C(=O)[C@@H](C)C1CC[C@@]2(C)Cc3sc(Nc4c(Cl)cccc4Cl)nc3[C@@H](C)[C@@H]2[C@H]1O (stereo not given in full) -26.3%, COC[C@]1(O)CCN(C(=O)c2ccccc2C(F)(F)F)CC1(C)C 13.1%, COc1ccc(CNC(=O)c2cccc3c2CCN3C(=O)c2ccc(F)cc2)cc1OC -17.8%, O=C(CSc1nccn1Cc1ccc(F)cc1)NCc1ccccc1 4.1%, COc1ccc2nc(SCC(=O)Nc3ncccn3)[nH]c2c1 10.3%, COc1ccc(OC2CCN(C(C)=O)CC2)c(C(=O)NCc2snnc2C)c1 5.6%, Cc1ccc(CNC(=O)Cc2cn(C)c3ccccc23)cc1 31%, COc1ccc(C23NCCN2C(=O)c2ccccc23)cc1 (stereo not given) 34.4%, O=C(c1ccccc1)c1ccc(C(=O)N2CCN(c3ccccc3)CC2)cc1 -3.85%, CCCOc1ccccc1C(=O)N1CCC2(CC1)[C@H](O)C[C@@H]2OCCN -7.52%, COc1cc(/C=C(\C#N)C(=O)C(C)(C)C)ccc1OCc1c(Cl)cccc1Cl -26.9%, CC1C(=O)Nc2ccccc2N1C(=O)c1ccc(F)cc1F (stereo not given) -16.2%, COc1ccccc1C(=O)OCC(=O)NCCNC(=O)COC(=O)c1ccccc1OC 0%, CC#CC(=O)N1CCCC(C(=O)Nc2cccc(-c3cccc(C)c3)c2)C1 (stereo not given) 7.67%, NC(N)=N/N=C/c1ccc([N+](=O)[O-])cc1 8.86%, CN(C)C(=O)c1ccc(OCc2coc(-c3cccc(F)c3)n2)cc1 -16.6%, C/C=C/c1ccc(OCC(=O)N2CCN(S(=O)(=O)c3ccccc3)CC2)c(OC)c1 -5.54%, O=C(Nc1ccsc1)N[C@H]1C[C@H]2C(=O)NC[C@@H](CCC(=O)N3CCC(O)CC3)N2C1 -27.4% [at 86.2 µM], Cc1ccc(CNC(=O)c2c(O)nc3c(C)cccn3c2=O)cc1 -21.7%, O=[S+]1([O-])NCC2(CCCN(Cc3ccncc3)C2)Oc2ncccc21 (stereo not given) -20% [at 115 µM], CCC(=O)Nc1ccc(Cl)cc1C -3.1%, Oc1ccc(-c2nc3ccc(Cl)cn3c2Nc2ccc3c(c2)OCO3)cc1 61.4%, COc1ccccc1Cc1nnc(NC(=O)c2cccc(NC(=O)c3ccccc3)c2)s1 -7.98%, CCOC(=O)c1oc2cc(OC(C)=O)ccc2c(=O)c1-c1ccc(OC)cc1 -2.04%, O=C(OCc1cccc(Cl)c1)c1ccc(N2CCOCC2)nc1 -16.1%, COc1ccc2c(C)c(CC(=O)NCc3ccco3)c(=O)oc2c1 -963%, O=C(Cc1ccc(F)cc1)NC1CCN(c2cc(-c3ccc(Cl)cc3)[nH]n2)CC1 -21.9%

Potency, active:
c1coc(-c2ccnc3nc(C4CC4)nn23)c1 28.2 µM, CSc1ccc(-c2ccc(C=O)cc2)cc1 10 µM, Cc1nn2c(c1-c1ccccc1-c1ccccc1)N(CC1CC1)CCC2 28.2 µM, Cc1ccc(NC(=O)c2cc3n(n2)CC(c2ccc4c(c2)OCO4)OC3)cc1C (stereo not given) 35.5 µM, C=CCNC(=O)C(NC(=O)c1cccc(OC)c1)C1CCN(C(=O)c2ccccc2F)CC1 (stereo not given) 31.6 µM, COc1ccc(-c2cc3c(=O)n(CCNC(=O)c4ccc(OC)cc4OC)ccn3n2)cc1 35.5 µM, O=C(NC1CCN(c2nc3ncccc3o2)CC1)c1ccc(F)cc1 35.5 µM, C[S+](=O)([O-])c1ccc(-c2cnc3n[nH]c(-c4ccccc4)c3n2)cc1 35.5 µM, O=C(c1cccc2[nH]ccc12)N1C[C@@H](CO)[C@H](c2ccccn2)C1 17.8 µM, CN(C)Cc1cccc(-c2cc(-c3ccncc3)c3cncn3c2)c1 28.2 µM, Cc1cn2nc(C(=O)NC3CCCC3)cc2c(N2CCSCC2)n1 28.2 µM, Cc1nc2ncccn2c1C(=O)N[C@@H]1CCOC[C@H]1Oc1ccccn1 31.6 µM
